# High-throughput results as filed in PubChem BioAssay.
# PI5P4K alpha inh – PI5P4K alpha (human) kinase inhibition | P48426 | PI5P4Kalpha enzyme, ADP-Glo luminescence, 60 min; active compounds read low | max response, % | 1.2% of 330,000 active | AID 652105; active = max response of -50% or lower; inconclusive = between -30% and -50%; inactive = -30% or higher; note: value at the top dose of about 77 µM
#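 ADP-Glo luminescence end-point read after a 60 min room-temperature kinase reaction of PI5P4Kalpha plus substrate, initiated with ATP at 5 microM final. Buffer: 0.038 M HEPES pH 7.4, EGTA, 0.1% CHAPS, 5% DMSO.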
# Tb PFK inh – T. brucei PFK enzyme inhibition; O15648; T. brucei PFK, ADP-Glo luminescence; Potency, µM (series often up to 57.5 µM), inactives show at the top dose activity, negative = inhibition, usual class: inhibitors; 0.17% of 330,000 active;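 note: potency is the fitted concentration of half-maximal effect; 0% = uninhibited 1x PFK enzyme wells and -100% = no-enzyme wells; nearly all actives have a fitted effect of over 60% in size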
#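 Compounds were pin-transferred as a titration series up to 57 uM into substrate buffer (0.5 mM F6P, 0.1 mM ATP, pH 8.0), then 1.25 nM PFK was added and reactions ran 45 min before ADP-Glo detection.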
# Pin1 inh – inhibitors of human Pin1; Q13526; Pin1 FP peptide displacement, HiFluor488, 10 min; Potency, µM (series often up to 115 µM), inactives show top-dose activity, negative = inhibition, actives largely listed as inhibitors; 0.009% of 390,000 active; AID 504891; active = well fitted inhibition curve with a large enough effect in the polarisation, with a control signal flat, not every such curve was filed as active; inconclusive = small, poorly fitted or top-dose-only effect, or effect the other way, or a change in a side signal; inactive = no such curve, though single readings can be large or run the other way; the % refers to the polarisation; note: potency is the fitted concentration of half-maximal effect
# Target sequence (Q13526 whole entry, looked up): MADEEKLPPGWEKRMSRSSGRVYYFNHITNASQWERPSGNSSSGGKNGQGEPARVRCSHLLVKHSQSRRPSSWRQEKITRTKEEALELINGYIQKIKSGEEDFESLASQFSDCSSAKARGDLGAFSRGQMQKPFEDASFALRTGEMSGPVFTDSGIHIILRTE
# Tb PGK inh – T. brucei PGK inhibition; PGK/GAPDH coupled, Kinase-Glo luminescence, 60 min; Potency, µM (titrated, usually from 57.5 µM), for the others: top-dose activity change, negative = inhibition, hits mostly inhibitors; 0.043% of 380,000 active; note: potency is the fitted concentration of half-maximal effect; nearly all actives have a fitted effect of over 60% in size
# Target sequence (P07378 whole entry, looked up): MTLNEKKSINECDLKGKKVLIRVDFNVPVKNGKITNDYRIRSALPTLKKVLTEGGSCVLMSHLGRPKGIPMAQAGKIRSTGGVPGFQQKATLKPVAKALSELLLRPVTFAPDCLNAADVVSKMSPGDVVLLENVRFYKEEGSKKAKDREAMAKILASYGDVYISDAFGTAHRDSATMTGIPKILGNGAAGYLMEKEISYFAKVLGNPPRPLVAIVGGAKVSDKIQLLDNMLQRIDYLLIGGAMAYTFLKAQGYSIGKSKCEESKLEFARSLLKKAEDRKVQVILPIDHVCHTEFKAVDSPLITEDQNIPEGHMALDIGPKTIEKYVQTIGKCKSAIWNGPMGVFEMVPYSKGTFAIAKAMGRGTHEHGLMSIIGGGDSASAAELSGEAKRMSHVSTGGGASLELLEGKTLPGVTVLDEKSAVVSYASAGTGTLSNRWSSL
#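 Luminescent ATP detection (Kinase-Glo Plus) follows a 60-minute room-temperature incubation, with wells lacking PGK as controls. Buffer: 100 mM TEA (pH 7.6), 5 mM MgCl2, 0.01% Tween-20. Coupling enzyme GAPDH (100 nM final) supplies unstable 1,3-BPG in-well.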
# PI4K2A inh – inhibitors of human PI4K2A; 0.13% of 420,000 active; Q9BTU6; activity change, negative = inhibition, % at 76.9 µM; purified PI4K2A, ADP-Glo luminescence, 1 h; active compounds read low; in the data active = activity change below about -50%; inconclusive = mostly about -30% to -49%;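 note: -100% = wells without enzyme as full effect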
#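 PI4K2A activity was measured by ADP-Glo luminescence: enzyme (4 ug/mL stock) and phosphatidylinositol (1.2 mM stock) in Tris pH 7.5/MgCl2/EGTA/Triton X-100 buffer were reacted with ATP (300 microM stock) for one hour at ambient temperature.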
# ADP-Glo counter – counter-screen for PI5P4K inhibitors: ADP-Glo detection interference, no enzyme | shares compounds with PI5P4K alpha inh | ADP-Glo detection counter-screen, luciferase luminescence, no enzyme | Potency, µM (top dose mostly 76.9 µM), inactives show top-dose activity change, negative = inhibition, actives largely listed as inhibitors | 1,100 tested, under 10 active | AID 743285
# * = called active by the depositor; i = inactive; ? = inconclusive; nt = no result shown. Many of the other results were omitted from the sample, so hits are more common in it than they were. Unless noted, calls come from the whole dose curve; as a rule, active = well fitted curve in the direction sought with a large enough effect; inconclusive = small, poorly fitted or top-dose-only effect, or another doubt; inactive = no such curve, though single readings can be large; an effect the other way counts as inactive or inconclusive. Unless noted, % is set by controls: 0 for no effect and ±100 for the full control effect.
SMILES,PI5P4K alpha inh,Tb PFK inh,Pin1 inh,Tb PGK inh,PI4K2A inh,others
C[C@@H]1C=C(C(=O)NCc2nc3ccccc3[nH]2)O[C@H](OCCCCO)C1,-27.2,nt,-0.5%,-1.3%,-0.4,ADP-Glo counter=-2.7%
CCCCN1C[C@H](C)[C@@H](CC(=O)Nc2ccccc2)C1=O,2.8,nt,nt,2.0%,0.3,
CN(C)S(=O)(=O)c1cccc(C(=O)OCC(=O)Nc2sccc2C(N)=O)c1,-65.7*,8.5%,?,7.5%,14.9,ADP-Glo counter=-4.3%
Cc1ccc2c(c1)C(N1CCCC1=O)CC(c1ccco1)N2 (stereo unspecified),?,?,-9.3%,?,-61.6*,
CCCCCCCCCCCCCCCC[n+]1ccc(/C=N/O)cc1,-59.8*,4.4%,19.5%,-1.4%,2.7,
CCCCCC(=O)N1C[C@@H](n2cc(-c3ccc(F)cc3)nn2)[C@H](O)C[C@@H]1c1ccccc1,7.7,nt,nt,-1.5%,-2.7,
O=c1oc(-c2ccccc2)nc2sc3c(c12)CCC3,-54.4*,?,?,-16.6%,-4.7,ADP-Glo counter=-1.8%
COc1ccc(OC)c(NC(=O)CN(Cc2ccc(F)cc2)C2CCCCC2)c1,-58.2*,3.0%,?,2.3%,0.3,ADP-Glo counter=-2.8%
O=C(Cc1cccs1)Nc1ccc(N2CCOCC2)cc1,-53.1*,-17.9%,6.2%,-13.5%,-23.4,ADP-Glo counter=-7.6%
Cc1cc(NC(=O)c2sc(Nc3cccc(C(F)(F)F)c3)nc2N)no1,-66.8*,2.5%,12.0%,-1.2%,0.7,ADP-Glo counter=1.6%
O=C1CCC(=O)N1c1ccc(-c2nc3sc4c(c3c(=O)o2)CCC4)cc1,0.7,0.9%,-0.4%,-4.6%,1.9,
O=C(N/N=C/c1cccc(O)c1)N/N=C/c1cccc(O)c1,-52.7*,0.0%,-5.6%,-0.9%,6.3,
CN(CC(=O)Nc1cccc(F)c1)C(=O)c1cccc(-n2cccc2)c1,-81.9*,?,?,?,-16.9,ADP-Glo counter=3.8%
CC(C)Sc1nc(N2CCOCC2)c2c(c1C#N)CC(C)(C)N(C)C2,-52.5*,-0.5%,-10.8%,2.5%,-3.8,ADP-Glo counter=1.1%
COc1ccc(NC(=O)C[C@H]2C(=O)N(C3CCCCC3)C[C@@H]2c2ccc(OC)cc2)cc1,0.3,nt,nt,i,-1.8,
CC(C)CCNC(=O)NC(=O)COC(=O)/C=C/c1cc(Br)ccc1F,-61.9*,-1.1%,-2.6%,-3.4%,-7.1,
Oc1ccc(CNc2ccc(F)cc2)c2cccnc12,-53.5*,-6.5%,?,-0.4%,-4.2,ADP-Glo counter=1.7%
CCS(=O)(=O)Nc1ccc(C2=NN(C(=O)c3ccco3)C(c3cccc(F)c3)C2)cc1 (stereo unspecified),-28.6,-5.1%,25.9%,-8.3%,-2.4,
COc1ccc(Cn2c(=S)[nH]c3cc(C(=O)NCc4cccnc4)ccc3c2=O)cc1,-8.2,7.4%,20.1%,2.5%,0.6,
CCCc1[nH][nH]c(=O)c1C(c1ccc(Br)cc1)C(C#N)C#N (stereo unspecified),nt,-0.7%,0.1%,nt,5.9,
O=C(Nc1nnc(COc2ccc(Cl)cc2)s1)c1cccs1,-57.0*,-3.3%,5.8%,i,0.6,ADP-Glo counter=-0.1%
COc1cccc2c1C(=O)C[C@]1(CCCC[C@@H]1C)O2,2.1,-1.8%,-0.8%,i,-0.6,ADP-Glo counter=-5.2%
Cc1cc(C(F)(F)F)nn1Cc1n[nH]c(=S)n1Cc1ccccc1,-53.9*,-10.1%,-10.6%,-2.4%,0.0,
CCc1ccc(C(=O)Nc2ccc3nn(-c4ccc(C)c(Cl)c4)nc3c2)cc1,nt,nt,0.4%,7.2%,2.3,
Cc1ccc(-c2csc(C3=C(O)CN(NC(=O)c4ccc([N+](=O)[O-])cc4)C3=N)n2)cc1,-7.5,-2.7%,-2.8%,-12.0%,-7.5,
SMILES,PI5P4K alpha inh,Tb PFK inh,Pin1 inh,Tb PGK inh,PI4K2A inh,others
Cc1ccccc1NCC(=O)N/N=C/c1c[nH]c2ccccc12,15.0,-11.1%,-3.9%,-9.2%,-7.9,
COc1ccc(NS(=O)(=O)c2ccc(C(=O)NCC3(N4CCOCC4)CCCCC3)cc2)cc1,3.2,2.7%,0.1%,-2.0%,3.8,
O=C(c1ccco1)N1CCN(C(=O)c2ccc(-c3ccc([N+](=O)[O-])cc3)o2)CC1,-74.3*,?,nt,-11.6%,-25.0,ADP-Glo counter=2.6%
Oc1ccc(Br)cc1/C=N/n1c(-c2ccccc2)n[nH]c1=S,-7.0,-2.8%,-9.3%,-11.5%,2.0,
COc1ccc2oc(C(=O)Nc3ccc(N4CCOCC4)cc3)c(C)c2c1,-68.5*,-7.7%,-2.8%,-3.4%,-1.9,ADP-Glo counter=-1.4%
O=C(CSc1ccccn1)Nc1ccc2[nH]c(=O)[nH]c2c1,-17.9,?,-2.3%,2.1%,-6.4,
Cc1ccc(-c2csc(C(O)(c3ccccc3)C(F)(F)F)n2)cc1C (stereo unspecified),0.9,nt,nt,nt,1.8,
CC(=O)c1sc2nc(-c3ccco3)ccc2c1N,-61.4*,-11.6%,?,-7.8%,-8.4,ADP-Glo counter=0.6%
Cc1cccc(OCC(=O)Nc2cccc(C(=O)Nc3ccccc3C(=O)O)c2)c1,-52.4*,2.0%,2.7%,0.6%,-0.3,ADP-Glo counter=4.7%
COc1ccc(Cl)cc1NC(=O)CN(C)C1CCCCC1,5.4,1.7%,-2.9%,i,-4.3,
CCCCNC(=O)C[C@@H]1C[C@@]2(C(=O)OC)CCCCC=C2N(CCc2ccc(OC)c(OC)c2)C1=O,0.2,nt,nt,nt,0.8,
CCc1ccccc1N(CC(=O)OC)S(C)(=O)=O,0.1,-7.9%,-6.8%,-2.1%,6.3,
O=C(COc1ccc([N+](=O)[O-])cc1)Nc1cccnc1,-54.1*,-19.8%,11.6%,-7.5%,-1.6,ADP-Glo counter=-1.7%
COc1ccc(N(C(=O)C2CSC(=O)C2)C(C(=O)NC(C)(C)C)c2ccncc2)cc1 (stereo unspecified),-78.5*,-0.5%,-2.8%,5.7%,-0.6,ADP-Glo counter=2.2%
O=C(NN1C(=O)/C(=C/c2cc([N+](=O)[O-])ccc2O)SC1=S)c1ccccc1O,nt,-7.3%,nt,nt,nt,
CC(=O)CSc1ncnc2sc3c(c12)CCC3,-10.0,-3.6%,2.4%,-5.4%,-2.9,
S=c1nc2[nH]c3ccccc3c2n[nH]1,-50.1*,nt,-6.8%,-9.2%,2.2,
Cc1ccc(NC(=O)c2cccc(C(=O)Nc3ccc(C)cc3C(=O)O)c2)c(C(=O)O)c1,-82.9*,3.8%,?,5.8%,2.7,ADP-Glo counter=2.8%
COc1ccc2[nH]c(=O)c(CN(Cc3nnnn3Cc3ccco3)C3CCCCC3)cc2c1,-59.1*,-7.6%,-2.7%,-0.1%,-2.8,ADP-Glo counter=-4.1%
O=Cc1ccc(-c2cccc([N+](=O)[O-])c2)o1,13.5,-10.1%,5.5%,-1.5%,0.7,
Cc1cccc(NC(=O)CN2C(=S)NC(C)(C)CC2C)c1 (stereo unspecified),-5.7,1.2%,-3.2%,7.5%,-0.7,
COc1cccc(OCCOc2ccc(/C=C3\C(=N)N4N=C(S(C)(=O)=O)SC4=NC3=O)cc2OC)c1,-13.8,2.6%,-6.2%,-1.2%,4.7,
